Bead autofluor: flagged as autofluorescent in microsphere protease counterscreen; compound autofluorescence counterscreen, microsphere flow cytometry; stronger effect = higher value; fluorescence intensity (concentration not given with the values); hit rate 3.1% among 360,000; in the data active = fluorescence intensity above about 16000
Anthrax LF inh2: blocks Bacillus anthracis lethal factor protease; P15917; multiplex microsphere protease cleavage assay, LF; inhibition, % at 10 µM; hit rate 0.12% among 360,000; AID 588501; also: plate controls were buffer without enzyme for full effect and enzyme alone for no effect
Target sequence (P15917 whole entry, looked up): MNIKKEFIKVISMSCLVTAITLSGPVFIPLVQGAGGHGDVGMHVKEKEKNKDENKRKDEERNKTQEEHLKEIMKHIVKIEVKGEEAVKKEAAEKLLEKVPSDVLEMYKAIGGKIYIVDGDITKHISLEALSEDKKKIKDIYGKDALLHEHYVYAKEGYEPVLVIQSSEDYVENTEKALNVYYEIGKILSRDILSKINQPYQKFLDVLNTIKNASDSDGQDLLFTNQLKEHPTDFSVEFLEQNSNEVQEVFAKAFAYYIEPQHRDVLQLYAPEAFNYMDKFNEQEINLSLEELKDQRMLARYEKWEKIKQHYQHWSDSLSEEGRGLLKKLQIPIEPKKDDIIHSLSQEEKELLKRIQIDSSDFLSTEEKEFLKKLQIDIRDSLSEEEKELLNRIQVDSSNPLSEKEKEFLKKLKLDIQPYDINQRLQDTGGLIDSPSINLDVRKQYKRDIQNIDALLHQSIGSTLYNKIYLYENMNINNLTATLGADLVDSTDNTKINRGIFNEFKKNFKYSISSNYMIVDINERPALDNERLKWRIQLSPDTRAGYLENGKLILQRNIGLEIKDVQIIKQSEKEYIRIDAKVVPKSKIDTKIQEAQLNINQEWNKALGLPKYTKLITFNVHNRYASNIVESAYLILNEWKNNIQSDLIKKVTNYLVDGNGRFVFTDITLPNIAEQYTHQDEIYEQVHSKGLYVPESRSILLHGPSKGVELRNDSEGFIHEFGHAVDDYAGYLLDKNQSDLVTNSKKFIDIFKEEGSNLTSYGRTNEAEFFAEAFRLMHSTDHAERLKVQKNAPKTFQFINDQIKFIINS
BoNT-A LC inh2: BoNT A light chain protease inhibition. multiplex microsphere protease substrate cleavage, flow cytometry. inhibition, % at 10 µM. hit rate 0.17% among 360,000; also: plate controls were buffer without enzyme for full effect and enzyme alone for no effect
BoNT F protease: BoNT F light chain protease inhibition; inhibition, % at 10 µM; hit rate 0.22% among 360,000; Multiplex microsphere protease cleavage assay, flow cytometry; in the data active = inhibition above about 35%, passing the limit was not always enough; also: plate controls were buffer without enzyme for full effect and enzyme alone for no effect
PfHsp40 rescue: restores yeast growth despite PfHsp40 toxicity; S. cerevisiae expressing PfHsp40, growth rescue, ATP luminescence; growth rescue, % at 12.5 µM; hit rate 0.68% among 340,000; AID 504582; in the data active = growth rescue above about 28%, passing the limit was not always enough;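 also: yeast W303a lacking pdr1 and pdr3 grown in galactose medium; growth measured after three days at 30 °C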
MazEF act: activators of E. coli MazEF toxin-antitoxin RNase. P0AE70. FAM/BHQ RNA-DNA oligo cleavage fluorescence, 5 h. activation, % at 20 µM. hit rate 0.32% among 350,000. AID 504720; in the data active = activation above about 50%
* hit, by the source's call. In the library only some 4.3% were active in any assay of this set; here they are far more common. Rule as the data show it, unless noted: active = inhibition above about 30%; inconclusive = no clear call, values can overlap the other calls; inactive = below that.

For O=C(C1CCN(S(=O)(=O)c2ccccc2)CC1)N1CCOCC1 the results were Bead autofluor 16459*, Anthrax LF inh2 -2, BoNT-A LC inh2 inconclusive, BoNT F protease -2, PfHsp40 rescue 2 and MazEF act 8.
Screening O=C(CSc1nnc(COc2ccc(Cl)cc2Cl)o1)Nc1ccccn1 returned Bead autofluor 4716, Anthrax LF inh2 2, BoNT-A LC inh2 -1, BoNT F protease -3, PfHsp40 rescue -2 and MazEF act -12.
CN(C)c1ccc(CN(C(=O)COc2ccc(F)cc2)C2CCS(=O)(=O)C2)cc1 (stereo unspecified) was read as Bead autofluor 20985*, Anthrax LF inh2 -4, BoNT-A LC inh2 -3, BoNT F protease -1, PfHsp40 rescue -1 and MazEF act 3.
O=C(Cc1ncn[nH]1)NCCc1ccccc1 was read as Bead autofluor 4842, Anthrax LF inh2 -4, BoNT-A LC inh2 -2, BoNT F protease -13, PfHsp40 rescue 0 and MazEF act 4.
For Cc1ccc(S(=O)(=O)NCC(=O)N(CC(=O)NCc2ccco2)Cc2cccs2)cc1 the results were Bead autofluor 20378*, Anthrax LF inh2 -2, BoNT-A LC inh2 -1, BoNT F protease -3, PfHsp40 rescue 1 and MazEF act -5.
Screening O=C(NCc1ccccc1Cl)C1CCN(S(=O)(=O)N2CCCCCC2)CC1 returned Bead autofluor 17397*, Anthrax LF inh2 0, BoNT-A LC inh2 -3, BoNT F protease -4, PfHsp40 rescue -1 and MazEF act 1.
For Cc1cc(NC(=O)CCC(=O)N(CC(=O)NC2CCCC2)c2ccc(F)c(Cl)c2)no1 the results were Bead autofluor 4318, Anthrax LF inh2 -4, BoNT-A LC inh2 -4, BoNT F protease -17, PfHsp40 rescue 1 and MazEF act 8.
`COc1cc(/C=N/N2CCN(Cc3ccc(C)cc3)CC2)cc(OC)c1O` gave Bead autofluor 3357, Anthrax LF inh2 -12, BoNT-A LC inh2 -1, BoNT F protease inconclusive, PfHsp40 rescue 0 and MazEF act 0.
`COCCN1CCC(CNCc2cn(-c3cc(C)ccc3C)nc2-c2ccccc2)C1` (stereo unspecified) gave Bead autofluor 3858, Anthrax LF inh2 -3, BoNT-A LC inh2 -1, BoNT F protease -19, PfHsp40 rescue 0 and MazEF act 11.
Cc1ccc(-c2ccc(S(=O)(=O)N3CCN(C)CC3)cc2)cc1 was read as Bead autofluor 21880*, Anthrax LF inh2 -2, BoNT-A LC inh2 1, BoNT F protease 1, PfHsp40 rescue 1 and MazEF act -8.
For CCCCn1nnnc1C1(C)CCC(=O)N1CC1CCCCC1 (stereo unspecified) the results were Bead autofluor 5009, Anthrax LF inh2 -1, BoNT-A LC inh2 0 and BoNT F protease 9.
For CC(=O)/C(C#N)=C1\NC(=O)C(Cc2cc(Cl)ccc2Cl)S1 (stereo unspecified) the results were Bead autofluor 3467, Anthrax LF inh2 -7, BoNT-A LC inh2 -2, BoNT F protease inconclusive, PfHsp40 rescue 0 and MazEF act 6.
Screening CC(=O)c1cnc2nc(C(F)(F)F)nn2c1C returned Bead autofluor 2708, Anthrax LF inh2 -2, BoNT-A LC inh2 -1, BoNT F protease -4, PfHsp40 rescue 0 and MazEF act 80*.
Screening O=C(Nc1ccc(Cl)cc1Cl)c1cccc(N2C(=O)C=CC2=O)c1 returned Bead autofluor 5068, Anthrax LF inh2 2, BoNT-A LC inh2 0, BoNT F protease 6, PfHsp40 rescue 2 and MazEF act -3.
For O=C1CS/C(=N/N=C/c2ccco2)N1Cc1ccc(F)cc1 the results were Bead autofluor 3435, Anthrax LF inh2 -14, BoNT-A LC inh2 -1, BoNT F protease inconclusive and MazEF act -4.
`CCCCOC(=O)Nc1cc(OC)c(Cl)cc1OC` gave Bead autofluor 23042*, Anthrax LF inh2 -2, BoNT-A LC inh2 1, BoNT F protease 0, PfHsp40 rescue -1 and MazEF act 1.
Screening CCOC(=O)N1CCN(C(=O)c2ccc(N(Cc3ccc(C)cc3)S(C)(=O)=O)cc2)CC1 returned Bead autofluor 23851*, Anthrax LF inh2 -3, BoNT-A LC inh2 -2, BoNT F protease -2, PfHsp40 rescue 1 and MazEF act -9.
Screening Cc1ccc(CNC(=O)Cc2ccc(-c3ccccc3)cc2)cc1 returned Bead autofluor 25102*, Anthrax LF inh2 -3, BoNT-A LC inh2 -4, BoNT F protease -5, PfHsp40 rescue -1 and MazEF act 8.

High-throughput results deposited in PubChem BioAssay by several laboratories.
